Assay outcomes from PubChem BioAssay.
Only a selection was taken, and hits are over-represented in it overall.
ERK EGF inh – blocks ERK signaling stimulated by EGF; HEK293-V1b, EGF-stimulated phospho-ERK AlphaScreen; Potency, µM (top dose mostly 11.5 µM), usual class: inhibitors; hit rate 0.41% among 130,000; AID 1454; active = well fitted inhibition curve with a large enough effect; note: nearly all actives have a fitted effect of over 55% in size
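In this qHTS, HEK293 cells with stable type-1 vasopressin (V1b) receptor were exposed to compound at 37C for 30 min, stimulated 5 min with EGF at 25 nM, lysed, and probed for phospho-ERK by AlphaScreen.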
Numbers stand for hits; – = inactive; ! = a repeat was not active.

SMILES	ERK EGF inh
O=C1NC(=O)N(CCc2ccc(F)cc2)C(=O)/C1=C\C=C\c1ccccc1	–
C[C@@H](Cc1ccc(O)cc1)NC[C@@H](O)c1cc(O)cc(O)c1	–
CC1Oc2cc3c(-c4c(O)cc(O)c5c(O)c6c(cc45)OC(C)C(C)C6=O)c(O)cc(O)c3c(O)c2C(=O)C1C (centres undefined)	16µM
CC/C=C\C/C=C\C/C=C\C/C=C\C/C=C\CCCC(=O)NCCCC(=O)O	–
COc1ccc2c(c[n+](C)c3c4cc5c(cc4ccc23)OCO5)c1OC	13µM
N#Cc1ccc(CN2CCC3(CC2)CCN(C(=O)Oc2ccccc2)CC3)cc1	–
CC(=O)C1CCC2C3CCC4=CC(=O)CC[C@@]4(C)C3CC[C@]12C (some centres undefined)	–
COc1cc2c(cc1OC)-c1c(OC)c(OC)c(CO)c3c1C(C2)N(C)CC3 (centres undefined)	–
C[C@@H]1O[C@@H](O[C@H]2CC[C@]3(C=O)C4CC[C@]5(C)[C@@H](C6=CC(=O)OC6)CC[C@]5(O)[C@@H]4CC[C@]3(O)C2)[C@H](O)[C@H](O)[C@H]1O (some centres undefined)	–
c1csc(CN2CCC3(CCNCC3)CC2)n1	–
COc1ccc2c(c1)[C@@]13CCCCC1[C@@H](C2)N(C)CC3 (some centres undefined)	–
C[C@H]1C[C@H](C)C(=O)[C@@H]([C@H](O)CC2CC(=O)NC(=O)C2)C1	–
c1cnc(N2CC3(CCNCC3)C2)nc1	–
C[C@@H]1O[C@@H](O[C@H]2C[C@@H](O)[C@]3(CO)[C@H]4[C@H](O)C[C@]5(C)[C@@H]([C@@H]6COC(=O)C6)CC[C@]5(O)[C@@H]4CC[C@]3(O)C2)[C@H](O)[C@H](O)[C@H]1O	–
CCC12CCCN3CCC4(c5ccc(OC)c(O)c5N(C(C)=O)C4CC1)C32 (centres undefined)	–
Cc1nn(C(C)(C)C)c(C)c1/C=N/OC(=O)Nc1ccc(Cl)c(Cl)c1	32µM
C=C1C(=O)O[C@H]2[C@H]1[C@H](OC(=O)CC(=O)O[C@@H]1C[C@@H](C)[C@@H]3C=CC(=O)[C@@]3(C)[C@H]3OC(=O)C(=C)[C@H]13)C[C@@H](C)[C@H]1C=CC(=O)[C@]12C	–
C[C@@H](Cc1cccc(C(F)(F)F)c1)NCCCc1ccccc1	–
O=C1C=CC[C@@H]2[C@H]3CCCN4CCC[C@@H](CN12)[C@@H]34	–
C[C@]12[C@H](O)CC3C(CC[C@@H]4C[C@@H](O)CC[C@]34C)[C@@]1(O)CC[C@@H]2C1=CC(=O)OC1 (some centres undefined)	–
C=CCNC(=S)Nc1ccc(OC(=O)Nc2ccc(Cl)c(Cl)c2)cc1	–
O=C1NC(=O)C(=Cc2csc3ccccc23)C(=O)N1	–
C=C1C(=O)O[C@@H]2C[C@@H](C)[C@@H]3C=CC(=O)[C@@]3(C)[C@@H](OC(=O)CC(=O)O[C@H]3[C@@H]4C(=C)C(=O)O[C@@H]4C[C@@H](C)[C@@H]4C=CC(=O)[C@]43C)[C@H]12	4.5µM
CCN(CC)c1ccc(C=C2C(=O)NC(=S)NC2=O)cc1	28µM
CN1CCN(c2ccc([N+](=O)[O-])c3no[n+]([O-])c23)CC1	10µM
SMILES	ERK EGF inh
COc1ccc2c(c1OC)C(=O)O[C@H]2[C@H]1c2cc3c(cc2CCN1C)OCO3	–
Oc1ccc2c3c1O[C@H]1c4oc5ccccc5c4C[C@]4(O)[C@H](C2)N(CC2CC2)CC[C@@]314	–
C[C@H](N)Cc1c[nH]c2ccc(OCc3cccs3)cc12	–
C=CCN1C(=O)NC(=O)/C(=C/C=C/c2ccccc2)C1=O	22µM
CN1CCN(c2ccc(S(=O)(=O)C(F)(F)F)cc2[N+](=O)[O-])CC1	–
CN(C)c1ccc(/C=C2\C(=O)NC(=O)N(Cc3ccc(F)cc3)C2=O)cc1	–
C/C=C(/C)C(=O)OC1CC[C@]2(C)C3CCC4[C@]5(O)CC(O)[C@]6(O)C(CN7CC(C)CCC7[C@]6(C)O)[C@]5(O)C[C@@]42O[C@]13O (some centres undefined)	–
CN1CCN(c2ccc(S(C)(=O)=O)cc2[N+](=O)[O-])CC1	–
C/C=C1/C[C@@H](C)[C@](O)(CO)C(=O)OCC2=CCN3CC[C@@H](OC1=O)C23 (some centres undefined)	–
CCCCC/C=C\C/C=C\C/C=C\C/C=C\CCCC(=O)NC(C)C(=O)O (centres undefined)	–
COP(=S)(OC)Oc1ccc([N+](=O)[O-])cc1	–
C=C1C(=O)O[C@H]2C[C@@H](C)[C@@H]3C=CC(=O)[C@@]3(C)C[C@H]12	–
Cc1ccc(NC(=O)c2snnc2C)cc1Cl	–
NC(N)=NCCCCCCCCCCN=C(N)N	–
CNc1ccc2oc(C[C@H]3O[C@@]4(CC[C@H]3C)O[C@H]([C@H](C)C(=O)c3ccc[nH]3)[C@H](C)C[C@H]4C)nc2c1C(=O)O	14µM!
CN1CCc2cc(O)cc3c2C1Cc1ccc(O)c(O)c1-3 (centres undefined)	–
